POLH inh: qHTS for Inhibitors of Polymerase Eta; DNA polymerase eta (Homo sapiens), Q9Y253; recombinant Pol eta, fluorescent DNA replication assay; Potency, µM (series often up to 114 µM), hits mostly inhibitors; actives 1.2% (n = 390,000)
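Fluorescent replication assay: 50 nM final substrate added after a 15 min room-temperature compound preincubation with 10 nM enzyme. Signal taken at 0 min and again at 10 min.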
POLB inh: qHTS Assay for Inhibitors of DNA Polymerase Beta. P06746. Pol beta primer extension/strand displacement, fluorescence kinetic. Potency, µM (top dose mostly 114 µM), hits mostly inhibitors. actives 1.3% (n = 340,000). AID 485314, 2010
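Kinetic readout of DNA synthesis with strand displacement by Pol beta. Compound and 10 nM enzyme sit 15 min at room temperature; 50 nM substrate starts the reaction, read immediately and at 10 min.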
Pol iota inh: qHTS for Inhibitors of Polymerase Iota. Pol iota fluorescent replication assay, 10 min. Potency, µM (titrated, usually from 115 µM), actives largely listed as inhibitors. actives 1% (n = 390,000). AID 588590, 2011
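Pol iota at 10 nM preincubated 15 min with compounds at room temperature; reaction started with fluorescent substrate, 50 nM final. Fluorescence read kinetically at 0 and 10 min; buffer-only wells as negative control.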
FEN1 inhibitor: qHTS Assay for the Inhibitors of Human Flap endonuclease 1 (FEN1) | actives 0.35% (n = 390,000) | P39748 | Recombinant FEN1 flap cleavage, fluorescence, 15 min | Potency, µM (highest dose often 114 µM), hits mostly inhibitors; further: nearly all actives have a fitted effect of over 65% in size
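Quantitative HTS format: each compound was titrated, incubated with 10 nM nuclease for 15 min at room temperature, then challenged with flap substrate at 50 nM final. Signal change over 15 min gave concentration–effect curves.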
WRN inhibitor: qHTS for Inhibitors of WRN Helicase; Bifunctional 3'-5' exonuclease/ATP-dependent helicase WRN (Homo sapiens), Q14191; WRN helicase unwinding, fluorescent forked duplex, kinetic; Potency, µM (doses to about 114 µM), most hits filed as inhibitors; actives 0.46% (n = 360,000); further: nearly all actives have a fitted effect of over 55% in size
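Primary qHTS, 1536-well format. 20 nM WRN + compound, 15 min RT; start with 100 nM forked fluorophore/quencher duplex, 2 mM ATP (final); kinetic read ex 525/em 598 nm.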
POLK inh: qHTS for Inhibitors of Polymerase Kappa; DNA polymerase kappa (Homo sapiens), Q9UBT6; purified Pol kappa, fluorescent DNA synthesis assay, 10 min; Potency, µM (highest dose often 107 µM), usual class: inhibitors; actives 0.53% (n = 400,000)
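Enzyme at 10 nM met test compounds for 15 min at room temperature. Substrate addition (50 nM final) began the reaction, which was monitored by fluorescence at 0 and 10 min.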
Of the large screens only hits and unclear results are named; the others gave an inactive call; ! = not active in a repeat. Only some compounds are listed: those with a hit (about 2.4% of all), similar ones and a draw of the others. The call rests on the fitted dose curve; in most records, active means well fitted curve in the direction sought with a large enough effect; inconclusive means small, poorly fitted or top-dose-only effect, or another doubt; inactive means no such curve, though single readings can be large; an effect the other way counts as inactive or inconclusive.

Cc1ccc(C(C)C)c(OCCSc2nc(-c3cccs3)nc3cc(=O)[nH]n23)c1	POLH inh inconclusive, POLB inh inconclusive (no result: WRN inhibitor)
CCc1ccc(C2CC(=O)N3CN(c4ccccc4)CSC3=C2C#N)cc1 (stereo unspecified)	POLB inh 39.8µM, Pol iota inh inconclusive, FEN1 inhibitor inconclusive
COc1ccc(-n2c(=O)c3ccccc3c3ccccc3c2=O)cc1	WRN inhibitor inconclusive
CC1(C)Cc2c(C#N)c(N3CCN(C(=O)c4ccccc4)CC3)nc(-c3ccco3)c2CS1	POLH inh 32µM, POLB inh 28µM, Pol iota inh inconclusive, WRN inhibitor inconclusive
COc1ccc(C2=C(C)C(N3CCN(c4ccc(OC)cc4)CC3)=NS2(=O)=O)cc1	none (no result: WRN inhibitor)
COc1cccc(CNC(=O)c2ccc3nc(N4CCCCC4)sc3c2)c1OC	none (no result: WRN inhibitor)
O=C(NCCCc1nc2ccccc2n1Cc1ccc(Cl)cc1)C1CCCCC1	none (no result: WRN inhibitor)
Cc1ccc(NC(=O)Cn2cc(C(=O)c3ccco3)c3ccccc32)cc1	POLB inh 11µM, Pol iota inh 79µM (no result: WRN inhibitor)
O=c1cc(N2CCCCC2)[nH]c(=O)n1C1CCCCC1	none
COc1cc2nc(N3CCCCC3)nc(NC(C)C)c2cc1OC	FEN1 inhibitor inconclusive (no result: POLH inh, POLB inh, WRN inhibitor)
O=c1c2ccccc2sn1-c1nccs1	FEN1 inhibitor inconclusive, WRN inhibitor 25µM
Cc1ccc(S(=O)(=O)c2c(N)n(/N=C/c3ccco3)c3nc4ccccc4nc23)cc1	none
CSC1=NC(=O)/C(=C\c2cccc3ccccc23)S1	POLB inh 50.1µM, WRN inhibitor inconclusive
Cc1ccc(NC(=S)NC(=O)/C=C/c2ccco2)c(O)c1	POLH inh inconclusive, POLB inh 17.8µM, Pol iota inh inconclusive, POLK inh inconclusive
c1ccc2c(Nc3nc(-c4ccncc4)nc4ccccc34)cccc2c1	none
CCCN(C(=O)COC(=O)c1cc(CC)c(C)s1)c1c(N)n(Cc2ccccc2)c(=O)[nH]c1=O	POLH inh 17.8µM, Pol iota inh 39.8µM, POLK inh inconclusive (no result: POLB inh)
O=C(NCc1cccc(Cl)c1)c1ccc(NC(=O)N2CC3CCCN3c3ccccc32)cc1 (stereo unspecified)	none (no result: WRN inhibitor)
CO[C@@]1(NC(=O)CSCC#N)C(=O)N2C(C(=O)O)=C(CSc3nnnn3C)CS[C@@H]21	POLH inh 2.2µM!, Pol iota inh inconclusive (no result: WRN inhibitor)
CCN(c1ccccc1)S(=O)(=O)c1ccc2[nH]cc(C(=O)NCc3ccc(C)cc3)c(=O)c2c1	POLH inh inconclusive, POLB inh inconclusive, Pol iota inh 89.1µM (no result: WRN inhibitor)
CC(CN1CCN(c2ccccc2)CC1)c1ccccc1 (stereo unspecified)	Pol iota inh 45µM
COc1ccccc1/C=C/C=N/NC(=O)Cc1cccn1C	POLH inh inconclusive, Pol iota inh 50.1µM
O=C(COc1ccccc1[N+](=O)[O-])OCCCOC(=O)COc1ccccc1[N+](=O)[O-]	none
CCc1cccc(C)c1NC(=O)Nc1csc2c1CCCC2	none (no result: WRN inhibitor)
Cc1ccc(-n2nnc(-c3nc(-c4cccs4)no3)c2N)cc1C	none (no result: WRN inhibitor)
O=C(CN1C(=O)/C(=C/c2cccc(Br)c2)SC1=S)NCCCN1CCOCC1	POLH inh inconclusive, Pol iota inh inconclusive, WRN inhibitor 79.4µM
CCOc1cc(CNc2ccc(O)cc2)cc(Cl)c1OCc1ccccc1	Pol iota inh 25µM (no result: WRN inhibitor)
Cc1cccc(N2CC(C(=O)Nc3nnc(SCc4ccccn4)s3)CC2=O)c1 (stereo unspecified)	POLH inh 39.8µM, POLB inh inconclusive, Pol iota inh inconclusive, POLK inh inconclusive
CCCCc1ccc(-c2ccc(C)cc2O)nc1	POLB inh 28.2µM
COc1ccc(C2=C(C)C(N3CCN(C(=O)c4ccco4)CC3)=NS2(=O)=O)cc1	POLB inh 50.1µM, Pol iota inh inconclusive

Source: PubChem (National Center for Advancing Translational Sciences (NCATS))
